Compound activity: PubChem, National Center for Advancing Translational Sciences (NCATS)
Only some compounds are listed: those with a hit (about 9.2% of all), similar ones and a draw of the others.
LMNA splice mod – LMNA splicing modulation. HeLa LMNA splicing GFP/RFP minigene ratio, 48 h. Potency, µM (titrated, usually from 46.1 µM), hits mostly inhibitors. actives 0.01% (n = 200,000); active means well fitted inhibition curve with a large enough effect in the signal ratio, with a control signal flat, not every such curve was filed as active; inconclusive means small, poorly fitted or top-dose-only effect, or effect the other way, or a change in a side signal; the % refers to the signal ratio
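S3 HeLa stable clones carrying a lamin A-EGFP splicing minigene plus DsRed2 were seeded at 600 cells/well in Opti-MEM with 2% FBS, pin-dosed and incubated 48 h at 37°C. Acumen cytometry (488 nm) gave the GFP/RFP total-intensity ratio.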
HttQ103 aggreg – inhibitors of mutant huntingtin aggregate formation in PC12 cells; Potency, µM (series often up to 46.1 µM), usual class: inhibitors; AID 1688; PC12 HttQ103-GFP aggregates, Acumen cytometry, 40 h; actives 1.1% (n = 220,000); active means well fitted curve in the direction sought with a large enough effect; inconclusive means small, poorly fitted or top-dose-only effect, or another doubt; inactive means no such curve, though single readings can be large; an effect the other way counts as inactive or inconclusive; further: nearly all actives have a fitted effect of over 60% in size
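Aggregate formation scored by laser-scanning cytometer (488 excitation, 500–530 emission) in lysed PC12 cells expressing Q103-GFP after 100 nM tebufenozide induction; library tested in dose series, with ATPLite reagent added in the multiplex.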
ALDH1A1 block – blocks purified human ALDH1A1 activity | AID 1030 | Potency, µM (doses to about 75.3 µM), actives largely listed as inhibitors | Purified ALDH1A1, NADH fluorescence, propionaldehyde substrate | P00352 | actives 7.3% (n = 220,000)
KDM4E inh – inhibitors of human JMJD2E histone demethylase; actives 1.6% (n = 230,000); JMJD2E catalytic domain, FDH-coupled NADH fluorescence (FDH is formaldehyde dehydrogenase); Potency, µM (top dose mostly 57.1 µM), hits mostly inhibitors; B2RXH2; further: nearly all actives have a fitted effect of over 50% in size
Target sequence (B2RXH2 1-337 limits assumed): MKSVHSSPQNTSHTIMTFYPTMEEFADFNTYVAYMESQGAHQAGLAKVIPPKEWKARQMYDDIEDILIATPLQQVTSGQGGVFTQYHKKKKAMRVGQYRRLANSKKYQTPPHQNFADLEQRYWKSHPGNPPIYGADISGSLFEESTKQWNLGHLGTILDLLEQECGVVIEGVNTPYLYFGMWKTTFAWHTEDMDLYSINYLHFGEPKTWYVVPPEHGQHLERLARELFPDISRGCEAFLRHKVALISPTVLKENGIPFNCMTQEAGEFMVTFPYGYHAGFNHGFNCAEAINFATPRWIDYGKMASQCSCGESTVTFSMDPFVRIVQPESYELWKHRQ
HTT cytoprotect – cytoprotection in Huntington HTT-Q103 PC12 cell model | PC12 HTT-Q103 induced, cytoprotection, ATP luminescence, 40 h | Potency, µM (titrated, usually from 56.4 µM), hits mostly activators | actives 0.14% (n = 230,000) | AID 1471; active means well fitted curve in the direction sought with a large enough effect; inconclusive means small, poorly fitted or top-dose-only effect, or another doubt; inactive means no such curve, though single readings can be large; an effect the other way counts as inactive or inconclusive; further: nearly all actives have a fitted effect of over 45% in size
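Stable PC12 Q103-GFP cells in serum-supplemented, phenol red-free DMEM; induction by tebufenozide at 100 nM final; compound dose series; cell viability quantified luminescently from ATP.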
HPGD block – HPGD (human) dehydrogenase inhibition | P15428 | purified HPGD, NADH fluorescence kinetic, PGE2 substrate | Potency, µM, hits mostly inhibitors | actives 4.3% (n = 150,000) | AID 894
Target sequence (P15428 whole entry, looked up): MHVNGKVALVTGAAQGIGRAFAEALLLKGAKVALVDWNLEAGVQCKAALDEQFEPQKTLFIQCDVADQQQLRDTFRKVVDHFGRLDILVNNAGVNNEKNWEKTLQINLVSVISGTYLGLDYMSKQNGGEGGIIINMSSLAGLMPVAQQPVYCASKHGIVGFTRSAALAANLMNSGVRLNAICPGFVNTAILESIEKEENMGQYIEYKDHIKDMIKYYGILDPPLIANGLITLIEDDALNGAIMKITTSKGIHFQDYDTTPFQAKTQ
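20 nM HPGD preincubated 15 min at room temperature with compound in 50 mM Tris-HCl pH 8, 0.01% Tween 20. Started with 1 mM NAD+ and 30 uM prostaglandin E2; NADH fluorescence (360/450 nm) read 5 times over 30-s intervals, last minus first.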
Of the large screens only hits and unclear results are named; the others gave an inactive call. Unless noted, the call rests on the fitted dose curve; in most records, active means well fitted inhibition curve with a large enough effect (not every such curve was filed as active); inconclusive means small, poorly fitted or top-dose-only effect, or another doubt; inactive means no such curve, though single readings can be large or run the other way.

C/C(=N\NC(=O)c1nc2ccccn2c1C)c1cc2ccccc2o1	KDM4E inh inconclusive (no result: LMNA splice mod, HPGD block)
COc1cc(/C=C2/C(=O)NN(c3cccc(F)c3)C2=O)ccc1OC(=O)c1ccco1	ALDH1A1 block 22µM, HPGD block 4µM
Cc1ccc(N2CCN(C(=O)c3ccccc3Br)CC2)c(C)c1	LMNA splice mod inconclusive, HttQ103 aggreg inconclusive, ALDH1A1 block inconclusive, HPGD block 25µM
COc1ccc(Nc2nc(N/N=C/c3ccc(N(C)C)cc3)nc(C)c2[N+](=O)[O-])cc1	ALDH1A1 block 7.94µM
Cc1cccc(OCCNc2cc(N3CCN(C)CC3)ccc2[N+](=O)[O-])c1	none
CCOC(=O)c1cc(C(=O)c2ccccc2O)cn2c(=O)c3c(C)c(C)sc3nc12	ALDH1A1 block 14.1µM (no result: HPGD block)
S=C(N/N=C/c1ccccc1Cl)Nc1cccc(Cl)c1Cl	none (no result: LMNA splice mod, ALDH1A1 block, HPGD block)
COCCNC(=O)c1csc2c1CCCC2	HttQ103 aggreg inconclusive, HPGD block 16µM
COCc1[nH]nc2c1C(c1ccc(OC)c(OC)c1)C(C#N)=C(N)O2 (stereo not drawn)	none
Oc1c(N=Nc2ccccn2)ccc2ccccc12	LMNA splice mod inconclusive, HttQ103 aggreg 3.16µM, KDM4E inh inconclusive
COC(=O)CSC(C)C(=O)Nc1nnc(C(C)C)s1 (stereo not drawn)	HTT cytoprotect 3.2µM (no result: HPGD block)
CC(C)(S)[C@H](N)C(=O)O	none (no result: LMNA splice mod, HttQ103 aggreg)
CC(C)(C)NC(=O)[C@H]1CN(Cc2cccnc2)CCN1C[C@@H](O)C[C@@H](Cc1ccccc1)C(=O)N[C@H]1c2ccccc2C[C@H]1O	LMNA splice mod inconclusive (no result: KDM4E inh)
O=C(CSc1nnnn1-c1ccccc1)NC1CCCc2ccccc21 (stereo not drawn)	HttQ103 aggreg inconclusive, ALDH1A1 block 10µM (no result: HPGD block)
CC1C/C(=N\NC(=O)c2ccc(NS(=O)(=O)c3ccc(Br)cc3)cc2)CC(C)(C)C1 (stereo not drawn)	ALDH1A1 block 3.5µM
O=C1CCCC2=C1C(c1ccc(O)c(O)c1)Nc1ccc3ncccc3c12 (stereo not drawn)	LMNA splice mod inconclusive, KDM4E inh 25.1µM (no result: HPGD block)
CCCNC(=O)NC(=O)COC(=O)c1ccc(S(=O)(=O)N(C)c2ccccc2OC)cc1	LMNA splice mod inconclusive, ALDH1A1 block 12.6µM (no result: HPGD block)
CC1(C)CC(=O)C(C=NCCN2CCN(C3CC(=O)N(c4ccc(Br)cc4)C3=O)CC2)=C(O)C1 (stereo not drawn)	ALDH1A1 block 28µM (no result: HPGD block)
Cc1ccccc1NC(=O)CSc1nc(=O)n(CCN2CCOCC2)c2c1CCC2	none (no result: HttQ103 aggreg, ALDH1A1 block, KDM4E inh, HTT cytoprotect, HPGD block)
Cc1[nH]c(C)c2c(=O)n(Cc3ccc(Cl)cc3)ncc12	none (no result: LMNA splice mod, HPGD block)
CC(=O)Nc1ccc(NC(=O)COC(=O)c2c(C)nn(-c3ccccc3)c2C)cc1	LMNA splice mod inconclusive, ALDH1A1 block 22µM (no result: HTT cytoprotect)
O=C(CSc1nc2ccc(NC(=O)CSc3nnnn3Cc3ccccc3)cc2s1)Nc1ccccc1	ALDH1A1 block 12.6µM, HPGD block inconclusive
CN(C)S(=O)(=O)c1cccc(C(=O)OCC(=O)c2ccc3c(c2)NC(=O)CO3)c1	ALDH1A1 block 22.4µM
Clc1cccc(N2CCN(c3nnnn3-c3ccccc3)CC2)c1	LMNA splice mod inconclusive, ALDH1A1 block inconclusive (no result: HPGD block)
CC1CCN(C(=O)c2ccc3c(Cl)c4c(nc3c2)CCCC4)CC1	HttQ103 aggreg inconclusive, ALDH1A1 block 4.5µM (no result: LMNA splice mod, HPGD block)
O=C(CC(NC(=O)c1ccccc1)c1ccccc1)Nc1cccc2ccccc12 (stereo not drawn)	none
O=C(O)C[C@H](Sc1ccccc1)c1ccccc1	none (no result: LMNA splice mod, HttQ103 aggreg, KDM4E inh)
Cc1cc(C)n(-c2ncccc2[N+](=O)[O-])n1	none (no result: LMNA splice mod, HPGD block)
N#CC1=C(N)Oc2n[nH]c(-c3ccccc3)c2C1c1ccsc1 (stereo not drawn)	KDM4E inh inconclusive
Cc1cccc(-c2nnc3n2N=C(c2ccccc2Br)CS3)c1	LMNA splice mod inconclusive, HttQ103 aggreg inconclusive, ALDH1A1 block inconclusive, HPGD block 2.5µM
Cc1cc(Cl)ccc1OCCCC(=O)NC1CCN(C)CC1	none
Cc1ccc(S(=O)(=O)Nc2c3ccccc3nc(=O)n2-c2ccccc2)cc1	ALDH1A1 block inconclusive
O=C(CN1CCCc2ccccc21)N1CCc2ccccc21	none (no result: LMNA splice mod, ALDH1A1 block, HPGD block)
O=C(CCCCCn1c(=S)[nH]c2ccc(N3CCOCC3)cc2c1=O)NCc1cccc(Cl)c1	KDM4E inh inconclusive (no result: LMNA splice mod, HPGD block)
S=C1NC2=C(CCC/C2=C\c2ccccc2)C(c2ccccc2)N1 (stereo not drawn)	LMNA splice mod inconclusive, ALDH1A1 block 0.63µM, HPGD block 22µM
COc1cccc(C2=NOC(C(=O)Nc3ccc(OC)c(OC)c3)C2)c1 (stereo not drawn)	none
